Measured values reported in PubChem BioAssay (NCATS).
Activity calls are given as the source filed them. A call without a number means that no potency is given here. Calls come from the whole dose curve; as a rule, active = well fitted inhibition curve with a large enough effect; inconclusive = small, poorly fitted or top-dose-only effect; inactive = no such curve, though single readings can be large or run the other way.

assay: qHTS assay for measurement of the activity of small molecule inhibitors on Zika virus induced Caspase-3 activity in human astrocytoma cells (AID 1224859); details: SNB-19 ZIKV-induced caspase-3/7, luminescence, 6 h; series mostly up to 45.7 µM
Procedure, shortened: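 Human SNB-19 astrocytoma cells in RPMI 1640 with 10% FBS receive compound one hour ahead of Zika virus at 2 FFU/cell. After 6 h infection, caspase-3/7 activity is detected by Caspase-Glo luminescence.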

Row | Compound | Potency
1 | C[N+]1(C)C2CC(OC(=O)[C@H](CO)c3ccccc3)CC1C1OC12 (some centres undefined) | inactive
2 | O=c1[nH]c2cc(Cl)c(Cl)cc2[nH]c1=O | inactive
3 | CC(C)ON([C@@H](C(=O)NO)C(C)C)S(=O)(=O)c1ccc(-c2ccccc2)cc1 | inactive
4 | C[C@@H](NC(=O)/C(C#N)=C/c1ccc(O)c(O)c1)c1ccccc1 | inactive
5 | O=[N+]([O-])c1ccc(CSc2ncnc3c2ncn3[C@@H]2O[C@H](CO)[C@@H](O)[C@H]2O)cc1 | inactive
6 | NCCNC(=O)c1ncsc1-c1cccc(F)c1 | inactive
7 | CC(=O)c1ccc(OCC(=O)N2CCCCC2)cc1 | inactive
8 | CN=c1nc(-c2ccccc2)n(-c2ccccc2)s1 | inactive
9 | N[C@@H](CC(=O)O)C(=O)O | inactive
10 | CN1CCc2cc(O)c(O)cc2C(c2ccccc2)C1 (centres undefined) | inactive
11 | CCCCCCCCCCCCCCCCCCNC(=O)OCC(COP(=O)([O-])OCC[n+]1ccsc1)OC (centres undefined) | inactive
12 | COc1cc2nc(N3CCN(C(=O)OCc4ccccc4)C(C(=O)NC(C)(C)C)C3)nc(N)c2cc1OC (centres undefined) | inactive
13 | O=C(c1ccc(OCCCc2cnc[nH]2)cc1)C1CC1 | inactive
14 | CN(C)c1nc2c(Br)c(Br)c(Br)c(Br)c2[nH]1 | inactive
15 | NC(=S)NCCC[C@H](N)C(=O)O | inactive
16 | COc1ccccc1N1CCN(CCN(C(=O)c2ccc(I)cc2)c2ccccn2)CC1 | inactive
17 | N.N.N.N.N.N.N.N.N.N.N.N.N.N.O.O.[Ru+4].[Ru+5].[Ru+5] | inactive
18 | Cn1c(=O)c2[nH]c(-c3ccccc3)nc2n(C)c1=O | inactive
19 | CN1C2CCC1CC(OC(=O)C(O)c1ccccc1)C2 (centres undefined) | inactive
20 | O=P(O)(O)C(Cl)(Cl)P(=O)(O)O | inactive

Row | Compound | Potency
21 | COC(=O)Nc1nc2ccc(C(=O)C3CC3)cc2[nH]1 | inactive
22 | Nc1ncnc2c1ncn2[C@@H]1O[C@H](COP(=O)(O)OP(=O)(O)OP(=O)(O)OP(=O)(O)OC[C@@H]2O[C@H](n3cnc4c(N)ncnc43)[C@@H](O)[C@H]2O)[C@@H](O)[C@H]1O | inactive
23 | CCCCC#Cc1nc(NC)c2ncn([C@@H]3O[C@H](CO)[C@@H](O)[C@H]3O)c2n1 | inactive
24 | CSc1nc(N)c2ncn([C@@H]3O[C@H](COP(=O)(O)OP(=O)(O)OP(=O)(O)O)[C@@H](O)[C@H]3O)c2n1 | inactive
25 | Clc1ccc(N2CCN(Cc3c[nH]c4ncccc34)CC2)cc1 | inactive
26 | CCCCCCCC/C=C/C(=O)O | inactive
27 | O=[N+]([O-])c1ccc2c(c1)S(=O)(=O)C=C2 | inactive
28 | Nc1ccc([N+](=O)[O-])cc1O | inactive
29 | CC(C)NCC(O)COc1cccc2ccccc12 (centres undefined) | inactive
30 | O=c1[nH]c2cc([N+](=O)[O-])c([N+](=O)[O-])cc2[nH]c1=O | inactive
31 | COC(=O)c1nc(Cl)c(Cl)nc1N | inactive
32 | O=C(O)[C@@H]1C[C@@H](C(=O)O)N1 | inactive
33 | CCCCCC(O)c1cccc(OCc2ccc3ccccc3n2)c1 (centres undefined) | inactive
34 | CCc1c(C(=O)NCCc2ccc(N3CCCCC3)cc2)[nH]c2ccc(Cl)cc12 | inactive
35 | CCNC(=O)[C@H]1O[C@@H](n2cnc3c(N)nc(NCCc4ccc(CCC(=O)O)cc4)nc32)[C@H](O)[C@@H]1O | inactive
36 | CC1OC1P(=O)(O)O (centres undefined) | inactive
37 | O=C(O)CC1CC(c2ccccc2)=NO1 (centres undefined) | inactive
38 | COc1cccc(OC)c1OCCNCC1COc2ccccc2O1 (centres undefined) | inactive
39 | CC(C)(C)c1ccc(S(=O)(=O)/C=C/C#N)cc1 | inactive
